Reference: PubChem BioAssay (NCI)
About 83,000 compounds went through this panel and 20% of them were active in at least one assay; those are over-represented in the sample as a whole.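 Each cell line was grown in a 96-well plate and treated with one concentration of compound for 48 hours. Values below 10 were considered active.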 Active and inactive are the calls of the source.

What was measured:
Assay in all cases: NCI-60 one-dose screen, 48 h (100 = growth as untreated, 0 = no growth, -100 = all killed)
Conditions in all cases: 10 µM unless noted
NCI-H23 lung = system: NCI-H23 lung
NCI-H226 lung = system: NCI-H226 lung
NCI-H322M lung = system: NCI-H322M lung
HOP-62 NSCLC = system: HOP-62 NSCLC
NCI-H460 lung = system: NCI-H460 lung
HOP-92 NSCLC = system: HOP-92 NSCLC
NCI-H522 lung = system: NCI-H522 lung
A549/ATCC NSCLC = system: A549/ATCC NSCLC
786-0 renal = system: 786-0 renal
COLO 205 colon = system: COLO 205 colon
DU-145 prostate = system: DU-145 prostate
K-562 leukemia = system: K-562 leukemia
MALME-3M melanoma = system: MALME-3M melanoma
MDA-MB-231 breast = system: MDA-MB-231 breast
RXF 393 renal = system: RXF 393 renal
SF-268 CNS = system: SF-268 CNS
SF-539 CNS = system: SF-539 CNS
UACC-257 melanoma = system: UACC-257 melanoma
M14 melanoma = system: M14 melanoma
SF-295 CNS = system: SF-295 CNS

Measured: growth

Nc1c(C(=O)Nc2cccc(Cl)c2)sc2ncc(Cl)cc12
inactive: NCI-H23 lung 87% | NCI-H226 lung 75.7% | NCI-H322M lung 64.7% | HOP-62 NSCLC 73% | NCI-H460 lung 13.8% | HOP-92 NSCLC 91.9% | NCI-H522 lung 97.4% | A549/ATCC NSCLC 43.4% | 786-0 renal 85.4% | COLO 205 colon 79.6% | DU-145 prostate 56.7% | K-562 leukemia 80.6% | MALME-3M melanoma 69.8% | MDA-MB-231 breast 83.7% | RXF 393 renal 83.5% | SF-268 CNS 63.5% | SF-539 CNS 60.8% | UACC-257 melanoma 100% | M14 melanoma 88.2%

CC(C)(C)c1ccc(OP(=S)(N/N=C/c2ccccc2O)Oc2ccc(C(C)(C)C)cc2)cc1
inactive: NCI-H23 lung 58.1% | NCI-H226 lung 58.6% | NCI-H322M lung 76.3% | HOP-62 NSCLC 91.7% | NCI-H460 lung 87% | HOP-92 NSCLC 70.6% | NCI-H522 lung 12.1% | A549/ATCC NSCLC 56.7% | 786-0 renal 68.6% | COLO 205 colon 79.7% | DU-145 prostate 92% | K-562 leukemia 59% | MALME-3M melanoma 86.8% | MDA-MB-231 breast 63.5% | RXF 393 renal 87.3% | SF-268 CNS 69.8% | SF-539 CNS 66.8% | UACC-257 melanoma 59.8% | M14 melanoma 77.7%

Cc1cc(Cl)c2c(N(C)C)cccc2n1
active: NCI-H522 lung -75.5%
inactive: NCI-H23 lung 96% | NCI-H226 lung 101% | NCI-H322M lung 89.9% | HOP-62 NSCLC 102% | NCI-H460 lung 104% | HOP-92 NSCLC 115% | A549/ATCC NSCLC 100% | 786-0 renal 102% | COLO 205 colon 105% | DU-145 prostate 106% | K-562 leukemia 59.5% | MALME-3M melanoma 87.2% | MDA-MB-231 breast 92.8% | RXF 393 renal 116% | SF-268 CNS 111% | SF-539 CNS 106% | UACC-257 melanoma 102% | M14 melanoma 92%

COc1ccc(C(=O)c2cc(OC)c(OC)c(OC)c2)cc1/C=C/C(=O)c1cc(OC)c(OC)c(OC)c1
inactive: NCI-H23 lung 79.9% | NCI-H226 lung 89.5% | NCI-H322M lung 91.2% | HOP-62 NSCLC 117% | NCI-H460 lung 83.7% | HOP-92 NSCLC 83.8% | NCI-H522 lung 84% | A549/ATCC NSCLC 92.9% | 786-0 renal 104% | COLO 205 colon 95.5% | DU-145 prostate 83.4% | K-562 leukemia 99.8% | MALME-3M melanoma 86.1% | MDA-MB-231 breast 62.8% | RXF 393 renal 70% | SF-268 CNS 88.7% | SF-539 CNS 94% | UACC-257 melanoma 81.6% | M14 melanoma 81.4%

O=S(=O)(NCCCNc1cc(-c2cn(-c3ccccc3)nc2-c2cccc(O)c2)ccn1)c1ccc(F)cc1
inactive: NCI-H23 lung 44.4% | NCI-H226 lung 54.1% | NCI-H322M lung 51.2% | HOP-62 NSCLC 53.8% | NCI-H460 lung 24.9% | HOP-92 NSCLC 57.7% | NCI-H522 lung 37.6% | A549/ATCC NSCLC 38.8% | DU-145 prostate 59.5% | MALME-3M melanoma 35.9% | RXF 393 renal 39.7% | SF-268 CNS 44.5% | SF-539 CNS 38.8% | M14 melanoma 26.6%
active: 786-0 renal -4.8% | COLO 205 colon -66.1% | K-562 leukemia 3% | MDA-MB-231 breast -0.971% | SF-295 CNS 5.71%

O=C1NC(=Nc2ccc(S(=O)(=O)Nc3nccs3)cc2)S/C1=C\c1coc2ccccc2c1=O
inactive: NCI-H23 lung 100% | NCI-H226 lung 97.8% | NCI-H322M lung 101% | HOP-62 NSCLC 99.5% | NCI-H460 lung 101% | HOP-92 NSCLC 95.3% | NCI-H522 lung 103% | A549/ATCC NSCLC 99.7% | 786-0 renal 111% | COLO 205 colon 113% | DU-145 prostate 121% | K-562 leukemia 93.8% | MALME-3M melanoma 109% | MDA-MB-231 breast 105% | RXF 393 renal 105% | SF-268 CNS 123% | SF-539 CNS 96.2% | UACC-257 melanoma 105% | M14 melanoma 105%

COc1cc2[nH]c(C(=O)c3cc(OC)c(OC)c(OC)c3)c(N)c2cc1C#CC1CC1
inactive: NCI-H23 lung 50.3% | NCI-H226 lung 50.2% | NCI-H322M lung 52.7% | HOP-62 NSCLC 42.1% | NCI-H460 lung 13.5% | HOP-92 NSCLC 17.2% | A549/ATCC NSCLC 42.9% | 786-0 renal 38.7% | DU-145 prostate 28.9% | K-562 leukemia 30.2% | MALME-3M melanoma 52.4% | MDA-MB-231 breast 58.4% | RXF 393 renal 19.6% | SF-268 CNS 40.7% | UACC-257 melanoma 67.9% | M14 melanoma 22%
active: NCI-H522 lung -4.22% | COLO 205 colon 8.48% | SF-539 CNS -38.7%

Cc1nnc2nc(N)[nH]n2c1=O
inactive: NCI-H23 lung 103% | NCI-H226 lung 111% | NCI-H322M lung 105% | HOP-62 NSCLC 109% | NCI-H460 lung 113% | HOP-92 NSCLC 66.5% | NCI-H522 lung 92.8% | A549/ATCC NSCLC 99% | 786-0 renal 98.8% | COLO 205 colon 121% | DU-145 prostate 104% | K-562 leukemia 101% | MALME-3M melanoma 93.9% | MDA-MB-231 breast 129% | RXF 393 renal 117% | SF-268 CNS 103% | SF-539 CNS 114% | UACC-257 melanoma 98.5% | M14 melanoma 99.2%

Nc1nc(Br)nc2c1ncn2C1CC(O)C(CO)O1 (stereo not given)
inactive: NCI-H23 lung 20.2% | NCI-H226 lung 89.6% | NCI-H322M lung 83.6% | HOP-62 NSCLC 47% | NCI-H460 lung 97.9% | HOP-92 NSCLC 51.5% | NCI-H522 lung 109% | A549/ATCC NSCLC 51.4% | 786-0 renal 62.8% | COLO 205 colon 62.8% | DU-145 prostate 52.7% | K-562 leukemia 79% | MALME-3M melanoma 90.2% | MDA-MB-231 breast 87.2% | SF-268 CNS 73.9% | SF-295 CNS 94.3% | SF-539 CNS 77.8% | UACC-257 melanoma 87.7%
active: M14 melanoma -0.9%

Cn1cc(-c2csc(-c3c[nH]c4ccc(F)cc34)n2)c2cccnc21
inactive: NCI-H23 lung 50.4% | NCI-H226 lung 59.7% | NCI-H322M lung 74.8% | HOP-62 NSCLC 43.2% | NCI-H460 lung 11.4% | HOP-92 NSCLC 71.9% | NCI-H522 lung 12.6% | A549/ATCC NSCLC 46.5% | 786-0 renal 66.6% | COLO 205 colon 35.6% | DU-145 prostate 61.9% | K-562 leukemia 19.8% | MDA-MB-231 breast 50.1% | RXF 393 renal 54.4% | SF-268 CNS 51.1% | SF-295 CNS 14.8% | SF-539 CNS 31% | UACC-257 melanoma 63.4% | M14 melanoma 13.7%

O=C1C=Cc2ncccc2C1=O
active: K-562 leukemia 0.688%
inactive: NCI-H23 lung 70% | NCI-H226 lung 81.8% | NCI-H322M lung 97.7% | HOP-62 NSCLC 99.7% | NCI-H460 lung 111% | HOP-92 NSCLC 97% | NCI-H522 lung 88.8% | A549/ATCC NSCLC 105% | 786-0 renal 103% | COLO 205 colon 54% | DU-145 prostate 78.9% | MALME-3M melanoma 89.9% | RXF 393 renal 106% | SF-268 CNS 97% | SF-295 CNS 102% | SF-539 CNS 86.3% | UACC-257 melanoma 88.1% | M14 melanoma 95.5%

C[N+](C)(CCCCCC[N+](C)(C)C1c2ccccc2-c2ccccc21)C1c2ccccc2-c2ccccc21
inactive: NCI-H23 lung 103% | NCI-H226 lung 108% | NCI-H322M lung 131% | HOP-62 NSCLC 113% | NCI-H460 lung 109% | HOP-92 NSCLC 117% | NCI-H522 lung 80.9% | A549/ATCC NSCLC 102% | 786-0 renal 112% | COLO 205 colon 106% | DU-145 prostate 118% | K-562 leukemia 99.5% | MALME-3M melanoma 104% | MDA-MB-231 breast 115% | RXF 393 renal 113% | SF-268 CNS 111% | SF-539 CNS 102% | UACC-257 melanoma 103% | M14 melanoma 106%

COC(c1ccccc1)(c1ccccc1)c1ccccc1
inactive: NCI-H23 lung 95.4% | NCI-H226 lung 101% | NCI-H322M lung 102% | HOP-62 NSCLC 106% | NCI-H460 lung 101% | HOP-92 NSCLC 147% | NCI-H522 lung 116% | A549/ATCC NSCLC 104% | 786-0 renal 93% | COLO 205 colon 123% | DU-145 prostate 108% | K-562 leukemia 109% | MALME-3M melanoma 95.4% | MDA-MB-231 breast 102% | SF-268 CNS 98.5% | SF-295 CNS 90.7% | SF-539 CNS 102% | UACC-257 melanoma 122% | M14 melanoma 136%

Nc1nc(N)c2nc3c(nc2n1)CCCCCCCCCC3
inactive: NCI-H23 lung 37.1% | NCI-H226 lung 102% | NCI-H322M lung 59.1% | HOP-62 NSCLC 58.1% | NCI-H460 lung 14.3% | HOP-92 NSCLC 79.7% | NCI-H522 lung 53.8% | A549/ATCC NSCLC 20.4% | 786-0 renal 31.9% | COLO 205 colon 54.1% | DU-145 prostate 53.6% | K-562 leukemia 29.1% | MALME-3M melanoma 79.1% | MDA-MB-231 breast 84.9% | RXF 393 renal 80% | SF-268 CNS 42.1% | SF-539 CNS 59.6% | UACC-257 melanoma 55.5% | M14 melanoma 33.1%

O=c1c(CNc2ccc(S(=O)(=O)Nc3nccs3)cc2)coc2ccccc12
inactive: NCI-H23 lung 110% | NCI-H226 lung 96.1% | NCI-H322M lung 87.6% | HOP-62 NSCLC 98.7% | NCI-H460 lung 102% | HOP-92 NSCLC 80.1% | NCI-H522 lung 82.8% | A549/ATCC NSCLC 95.5% | 786-0 renal 103% | COLO 205 colon 119% | DU-145 prostate 110% | K-562 leukemia 92.2% | MALME-3M melanoma 99.7% | MDA-MB-231 breast 98.8% | RXF 393 renal 103% | SF-268 CNS 113% | SF-539 CNS 107% | UACC-257 melanoma 106% | M14 melanoma 104%
